According to ChEMBL document CHEMBL3988442, “University of Dundee, Small-Polar-MMV Screening Library” (2021):
In all, about 48,000 compounds went through this assay and about 13,000 (27%) showed an effect of 50% or more. Some of the results follow.

The molecules below were run on Wolbachia pipientis (assay: Anti-Wolbachia Cell-Based Screen). Settings: 5 µM.
Assay type: functional
Set-up: scale not given: in the data most compounds retested in dose-response had high values

| SMILES | Percent Effect [%] |
| --- | --- |
| CN(C)CCO[C@H]1C[C@@H](O)C12CCN(c1ncccc1Cl)CC2 | -1.379 |
| Cc1noc(NC(=O)c2ccc(Br)cc2)n1 | 7.251 |
| O=C(NCc1cc(Cl)ccn1)NCc1ccco1 | -0.04027 |
| Cc1ccc(C2CC(=O)NCc3nc(N)sc32)cc1C (centres undefined) | 0.1432 |
| COc1nc2c(cc1C(=O)N(C)Cc1n[nH]c3c1CCCC3)CCC2 | -1.669 |
| COc1ccc(NC(=O)CSc2nc(C)c(C)c(C)c2C#N)cn1 | 14.78 |
| Nc1ccc(CC2COc3ccccc3C2)cn1 (centres undefined) | 18.77 |
| COCCNC(=O)Nc1ccc(-n2cncn2)c(F)c1 | -15.63 |
| CC(NC(=O)COCC(F)(F)F)c1nnc2n1CCCCC2 (centres undefined) | 88.58 |
| Cc1nn(C)c(C)c1S(=O)(=O)NCC(C)(O)c1ccc2c(c1)OCO2 (centres undefined) | 12.95 |
| CCN(Cc1ccoc1)C(C(N)=O)c1ccc(Br)cc1 (centres undefined) | 13.69 |
| COC(C)C(=O)NS(=O)(=O)c1cccc2cc(C)cnc12 (centres undefined) | -12.97 |
| O=C(O)C(F)(F)F.O=C(O)[C@]12CCCN(Cc3cccs3)C[C@H]1CN(c1ncccn1)C2 | 1.756 |
| Cc1ncsc1C(=O)N1CCN(CCC(C)C)CC1 | 114 |
| Cc1ncsc1-c1nnc(C2CCN(Cc3ccccc3)CC2)o1 | 104.4 |
| CC1(C)CNC(=O)c2nc(C3CCCN(S(C)(=O)=O)C3)[nH]c2C1 (centres undefined) | -1.918 |
| Cc1ccc(S(=O)(=O)N2CCOc3ccccc32)cc1C(N)=O | 5.411 |
| COc1ccc(CN2CCN(c3nccnc3OC)CC2=O)cc1 | -6.7 |
| O=C(NCc1ccccc1)C1CN(c2ccccn2)CCO1 (centres undefined) | 195.5 |
| COc1cc(CNCc2ccnc(N3CCOCC3)c2)cc(OC)c1 | 97.96 |
| CNC(=O)N1CCC2(CC1)CN(C(C)C)Cc1cc(F)ccc12.Cl | -6.692 |
| O=C(CCNC(=O)c1ccoc1)Nc1ccccc1F | -1.29 |

| SMILES | Percent Effect [%] |
| --- | --- |
| O=C(N[C@H]1CN(c2ccncc2)C[C@@H]1C1CC1)C1CCOCC1 | 31.8 |
| Cc1cccc(C2CCCN(C(=O)CN3CCC(C(N)=O)CC3)C2)c1 (centres undefined) | -7.369 |
| COc1c(C2CCCN2C(=O)c2ccc(C#N)cc2)c(C)nn1C (centres undefined) | 98.09 |
| Cc1cc(NC(=O)CN(C)C2CCCN(c3cccnn3)C2)n(C)n1 (centres undefined) | -4.115 |
| COCc1nc(C(=O)N2CCCCC2Cn2cccn2)cs1 (centres undefined) | 0.9161 |
| CC(C)CN1C[C@H]2CCN(c3ncccn3)CC[C@H]2S1(=O)=O.O=C(O)C(F)(F)F | -7.419 |
| Cc1ccc(S(=O)(=O)NC(=O)C2(c3ccccc3)CCC2)c(C)c1 | 104.1 |
| N#Cc1cccnc1N1CCCN(CC(=O)N2CCNC(=O)C2)CC1 | -3.438 |
| CN(C)C(=O)N1CCN(C(=O)c2ccc(Cl)cc2)CC2(CNC(=O)C2)C1 (centres undefined) | -1.625 |
| CC(C)c1nn(CC(=O)N2CCCC2)c(=O)c2c1cnn2C(C)(C)C | 46.37 |
| CC(C)[C@H]1COC(=O)N1CC(=O)N1CCN(C(=O)c2ccco2)CC1 | 1.132 |
| c1cc(-c2cn3nccc3nc2C2CCCCC2)nc(N2CCCC2)n1 | 96.94 |
| CN1C(=O)C[C@@H]2[C@@H]1CCN2S(=O)(=O)Cc1ccccc1 | -5.88 |
| O=C(NCCN1CCOCC1)c1ccc(-n2ccc3ccccc32)s1 | -14.37 |
| c1ncn(CC2CCCCN2Cc2noc(C3CC3)n2)n1 (centres undefined) | -14.69 |
| NCc1cn(CC2CCCN(C(=O)NCc3ccc(Cl)cc3)C2)nn1 (centres undefined) | -34.24 |
| O=C(c1ccc(CN2CC(n3cccn3)C2)cc1)N1CCCC1 | 6.953 |
| CC(NC(=O)NCc1ccoc1)c1ccc2c(c1)CCC(=O)N2 (centres undefined) | -4.231 |
| CCc1cc(O)n2nc(C3CCN(C(=O)c4ccncc4)CC3)cc2n1 | 121.2 |
| CN1C(=O)CC(c2ccccc2)C12CCN(c1ncccn1)CC2 (centres undefined) | -22.26 |
| CCCc1nc(C)c(CNc2nc(C)nc3onc(C)c23)s1 | 18.49 |
| COc1ccccc1N1CCN(CC[C@H](O)c2ccccc2)CC1=O | -5.081 |

| SMILES | Percent Effect [%] |
| --- | --- |
| Cn1c2ccccc2c2ncn(CCCN3CCOCC3)c(=O)c21 | 106.3 |
| CC(NCc1ccc(OCC(N)=O)cc1)c1ccc(Cl)cc1.Cl (centres undefined) | -2.794 |
| Cc1ccc2cccc(S(=O)(=O)N(C)C3CCCN(C)C3)c2n1 (centres undefined) | 110 |
| CCOc1ncccc1C(=O)NCCN(CC)C1CC1 | -2.077 |
| CCC1CCC(N(Cc2cc(=O)n(C)c(=O)n2C)C2CC2)CC1 (centres undefined) | -6.586 |
| CN(C)S(=O)(=O)c1ccc(CNc2ccc(Cl)cn2)cc1 | -2.882 |
| O=C(c1cscn1)N1CCC2(CCCN(CCOc3ccccc3)C2)C1 (centres undefined) | 112 |
| Cc1cccc2c1OCCCC2NCc1nccn1Cc1ccccc1 (centres undefined) | -13.33 |
| COc1cccc(CNC(=O)c2cccnc2N)c1 | 120.4 |
| COCC1CN(Cc2ccc(F)cc2)Cc2nnn(CC3CC3)c21.O=C(O)C(F)(F)F (centres undefined) | -1.939 |
| Cc1nc(CN2CCC3(CCN(Cc4cnn(C)c4)C3)C2=O)cs1 (centres undefined) | 104.5 |
| CS(=O)(=O)N1CCN(c2ccnc(N3CCCCC3)n2)CC1 | 0.3412 |
| Cn1ncc(C2CC(=O)NCc3nc4sccn4c32)c1C1CC1 (centres undefined) | -19.57 |
| Cc1c(CN2CCc3nc4sccc4c(=O)n3CC2)cnn1C.Cl | 100.5 |
| Cc1cc(CN2CCN(CCOc3cccc(C#N)c3)CC2)no1 | -1.661 |
| COc1cccc(CNc2nc(O)cc(C3CC(=O)N(C)C3)n2)c1 (centres undefined) | -3.669 |
| CCNc1ncc(C(=O)N[C@H]2CC[C@H](n3cnnc3)CC2)cn1 | -5.329 |
| O=C1CN(S(=O)(=O)c2ccc(F)cc2)CC(O)CN1CC1CC1 (centres undefined) | 106.3 |
| Cn1nc(CNC(=O)c2cccc(C(F)(F)F)c2)c2c1CCOC2 | 111.4 |
| c1ccc(Cc2noc(-c3ccc(NCC4CCCOC4)nc3)n2)cc1 (centres undefined) | 130.1 |
